hgDAF12 agonist – agonists of H. glycines DAF-12 nuclear receptor; HEK293 GAL4-hgDAF12 UAS-luciferase reporter, agonist luminescence; normalized to butyrate control; activation, % at 6.8 µM; hit rate 1.8% among 370,000;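 active = activation above a cutoff set at the mean of all screened compounds plus 3 SD, cut at about 10% in these data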
hcDAF12 agonist – H. contortus DAF-12 activation, primary screen; HEK293 hcDAF-12 lit1-tk-luc reporter, luminescence; 0% DMSO, 100% Δ7-dafachronic acid; activation, % at 6.8 µM; hit rate 1.4% among 370,000; AID 652067;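 active = activation above the mean of all tested compounds plus 3 SD, cut at about 5.5% in these data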
DAX1 inh-1 – inhibits human nuclear receptor DAX1; P51843; HEK293 Gal4-DAX1 luciferase reporter, luminescence; inhibition, % at 6.75 µM; hit rate 0.99% among 340,000;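 active = inhibition above the mean over all tested compounds plus 3 SD, cut at about 4.2% in these data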;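 also: inhibition shows as a rise in luminescence from relieved DAX1 repression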
DAX1 inh-2 – inhibitors of DAX1 repression of SF-1 activated StAR promoter; HEK293T StAR-luciferase reporter, SF-1/DAX-1 repression relief; inhibition, % at 6.8 µM; hit rate 1.1% among 370,000; AID 652010;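 active = inhibition above the mean over all tested compounds plus 3 SD, cut at about 3.6% in these data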;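 also: higher inhibition means more luminescence from relief of DAX-1 repression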
ssDAF12 agonist – S. stercoralis DAF-12 activation, primary screen; HEK293 ssDAF-12/GRIP1 lit1-tk-luc reporter, luminescence; % of 3 µM dafachronic acid response; activation, % at 6.8 µM; AID 652126; hit rate 1% among 370,000;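 active = activation above the mean over all tested compounds plus 3 SD, cut at about 0.9% in these data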
DAX1 conf – NR0B1 (human) inhibition, confirmation | shares compounds with DAX1 inh-2 | HEK293T StAR-promoter luciferase reporter, SF-1/DAX-1 repression | inhibition, % at 6.8 µM | hit rate 87% among 2,400;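 active = inhibition above the average of every tested compound plus 3 SD, cut at about 3.8% in these data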;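 also: active compounds raise luminescence by relieving repression of the StAR reporter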
Target sequence (P51843 whole entry, looked up): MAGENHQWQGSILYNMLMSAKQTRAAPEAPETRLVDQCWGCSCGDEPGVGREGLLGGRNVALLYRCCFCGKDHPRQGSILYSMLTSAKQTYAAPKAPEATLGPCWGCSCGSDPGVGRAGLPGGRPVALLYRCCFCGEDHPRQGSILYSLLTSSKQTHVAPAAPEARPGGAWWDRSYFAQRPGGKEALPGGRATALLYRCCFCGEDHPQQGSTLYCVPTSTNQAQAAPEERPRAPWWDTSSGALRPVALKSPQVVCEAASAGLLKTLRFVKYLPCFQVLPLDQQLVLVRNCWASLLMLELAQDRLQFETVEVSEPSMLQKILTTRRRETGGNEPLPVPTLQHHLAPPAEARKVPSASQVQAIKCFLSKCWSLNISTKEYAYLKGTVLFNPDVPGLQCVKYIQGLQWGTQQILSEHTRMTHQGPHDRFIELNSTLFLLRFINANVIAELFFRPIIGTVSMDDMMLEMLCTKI
SF1 AF2mut Luc – counter-screen for DAX1 inhibitors: nonselective inhibitors with SF-1 AF2 mutant. inhibition, % at 6.8 µM. AID 652136. HEK293 StAR-luciferase, luminescence. shares compounds with DAX1 inh-2. hit rate 78% among 2,400;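 active = inhibition above the mean of all tested compounds plus 3 SD, cut at about 3% in these data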
LXRb hcDAF ctr – LXR-beta agonism as hcDAF-12 counter-screen. shares compounds with hcDAF12 agonist. HEK293 Gal4-LXR tk-luc reporter, luminescence, 24 h; normalized: DMSO 0%, positive control 100%. activation, % at 6.8 µM. 3,400 tested, under 10 active;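 active = mean percent activation of the reporter above a cutoff set as the average over tested compounds plus their standard deviation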
hcDAF12 conf – hcDAF-12 agonism, confirmation assay; shares compounds with hcDAF12 agonist; HEK293 hcDAF-12 lit1-tk-luc reporter, luminescence; % of Δ7-dafachronic acid response; activation, % at 6.8 µM; hit rate 61% among 3,400;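 active = mean activation across triplicate tests above the threshold derived from the earlier primary screen, cut at about 5.5% in these data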
hgDAF12 conf – hgDAF-12 agonism, confirmation assay; shares compounds with hgDAF12 agonist; HEK293 GAL4-hgDAF12 luciferase reporter, agonist mode; percent of butyrate response; activation, % at 6.8 µM; hit rate 80% among 3,300; AID 743050;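 active = mean activation over triplicate wells above the hit cutoff derived from the earlier primary screen, cut at about 11% in these data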
LXRb DAF12 ctr – activates human LXR-beta, counter-screen for DAF-12 agonists; 3,300 tested, under 10 active; HEK293 Gal4-LXR luciferase reporter, 24 h; AID 743051; shares compounds with hgDAF12 agonist; activation, % at 6.8 µM;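 active = mean activation of the triplicate above a set limit carried over from the primary screen, none filed active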
Numbers stand for hits; . = inactive; / = no result shown. Most compounds without a hit are left out; they make up all but 4.1% or so of the library.

SMILES	hgDAF12 agonist	hcDAF12 agonist	DAX1 inh-1	DAX1 inh-2	ssDAF12 agonist	DAX1 conf	SF1 AF2mut Luc	hgDAF12 conf	LXRb DAF12 ctr	others
Cc1ccc(OCc2nc(-c3cccs3)no2)c([N+](=O)[O-])c1	14	7.1	.	12	1.9	15	7.1	19	.	LXRb hcDAF ctr=.;hcDAF12 conf=7.6
Cc1ccc(NC(=O)COc2ccccc2C=O)cc1Cl	20	5.8	.	4.5	.	9.6	5.4	15	.
CC1CCC2(CCC(=O)N2CCCOC(=O)c2ccccc2)CC1 (stereo not drawn)	.	.	/	.	.	/	/	/	/
CCC(C)(C)C1CCC(=NNc2nc3ccccc3[nH]2)CC1 (stereo not drawn)	.	.	.	.	.	/	/	/	/
C/C(=N/NC(=O)c1ccc2c(c1)OCO2)c1ccc(NC(=O)c2ccc(F)cc2)cc1	14	5.7	.	5.8	.	6.3	.	.	.
COc1ccc2cc3cc(C(=O)NC4CC4)sc3nc2c1	24.0	18.2	.	15.2	.	14.2	4.2	16.5	.	LXRb hcDAF ctr=.;hcDAF12 conf=8.7
CCOc1ccc(-c2ccc(SCC)nn2)cc1	23.6	.	.	7.9	.	13.6	6.7	19.0	.
COc1ccc(C(=O)NCCNc2ccccc2[N+](=O)[O-])cc1	19.2	.	.	8.0	.	14.4	6.7	14.8	.
CCCCNC(=O)NC1CCN(CC(=O)Nc2ccc3c(c2)OCCO3)CC1	.	.	/	.	.	/	/	/	/
COc1cccc(NC(=O)C(=S)NC2CCCCC2)c1	23.1	7.2	.	9.2	.	12.3	7.9	17.7	.	LXRb hcDAF ctr=.;hcDAF12 conf=7.2
Cc1nc2sc(-c3ccccc3)cc2c(=O)[nH]1	21.1	7.4	.	6.1	.	12.3	6.7	12.4	.	LXRb hcDAF ctr=.;hcDAF12 conf=5.8
O=[N+]([O-])c1ccccc1OCCCn1cnc2ccccc21	17.4	.	.	5.5	.	7.2	4.3	15.8	.
CCOCCOC(=O)c1[nH]c2c(c1C)C(=O)CC(c1ccc(N(C)C)cc1)C2 (stereo not drawn)	.	.	.	.	.	/	/	/	/
Cc1cccc(NC(=O)c2ccc3ccccc3n2)c1C	17.2	22.7	.	6.4	2.8	11.1	7.5	25.4	.	LXRb hcDAF ctr=.;hcDAF12 conf=18.8
FC(F)(F)c1cc(Cl)c2nc(-c3ccccc3)cn2c1	19.7	17.8	.	6.6	2.8	14.8	7.4	23.4	.	LXRb hcDAF ctr=.;hcDAF12 conf=17.1
Cc1cc(OCc2nc(-c3cccs3)no2)cc(C)c1Cl	.	.	.	.	.	/	/	/	/
O=C(Cn1c(-c2cncs2)nc2ccccc21)NC1CCCCC1	.	.	/	.	.	/	/	/	/
CCCn1cnc2cc(NC(=O)c3ccco3)ccc21	15	6.6	.	5.5	1.2	.	3.8	.	.	LXRb hcDAF ctr=.;hcDAF12 conf=.
CC(=O)c1ccc(-c2ccccc2C2=CC(=O)CC(C)(C)C2=O)cc1	.	.	/	.	.	/	/	/	/
CC1CC(=O)c2cnc(NCc3ccco3)nc2C1 (stereo not drawn)	.	.	.	.	.	/	/	/	/
O=C(Nc1cccc2cccnc12)c1cccc([N+](=O)[O-])c1	.	.	.	.	.	/	/	/	/
N=c1oc2ccc(Cl)cc2cc1C(=O)NC1CCCCCC1	.	.	.	.	.	/	/	/	/
CC[C@H](NC(=O)[C@H]1O[C@@H](n2cnc3c(=O)[nH]c(N)nc32)[C@H](O)[C@@H]1O)c1ccccc1	.	.	/	.	.	/	/	/	/
Cn1c(-c2ccc(F)cc2)cnc1SCC(=O)N1CCCc2ccccc21	.	.	.	.	.	/	/	/	/
C=CCN1[C@@H](CC(C)C)COc2cc(F)ccc2S1(=O)=O	.	.	/	.	.	/	/	/	/
